What was measured:
[1] = test system: HCC1937; assay: relative cell viability, compound + RSL3, vs DMSO (fraction of DMSO control); higher = less growth inhibition; settings: 72 h
[2] = test system: MDA-MB-231; assay: as above; settings: 72 h
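Note: breast cancer cell viability read out with the CCK-8 kit after co-treatment of each compound with the ferroptosis inducer RSL3.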

`CCN(CC)Cc1ccc(C(=O)N(CCc2ccccc2OC)[C@@H]2CCNC2)cc1` + COC(=O)c1ccc([C@H]2c3[nH]c4ccccc4c3C[C@H](C(=O)OC)N2C(=O)CCl)cc1 [RSL3] showed a relative cell viability [1] of 0.666 and a relative cell viability [2] of 0.784.
With `Cc1cc(SCc2sc(-c3ccc(C(F)(F)F)cc3)nc2C)ccc1OCC(=O)O` + COC(=O)c1ccc([C@H]2c3[nH]c4ccccc4c3C[C@H](C(=O)OC)N2C(=O)CCl)cc1 [RSL3] the relative cell viability [1] was 0.339 and the relative cell viability [2] was 0.554.
`CNC(=O)c1cccc(NC(=O)N2CCC(Oc3ccccc3Cl)CC2)c1` + COC(=O)c1ccc([C@H]2c3[nH]c4ccccc4c3C[C@H](C(=O)OC)N2C(=O)CCl)cc1 [RSL3] showed a relative cell viability [1] of 0.895 and a relative cell viability [2] of 0.683.
Molecule `Cc1nc2ccc(NCc3cccc(C(F)(F)F)c3)cc2n(CCNC(=O)CO)c1=O` + COC(=O)c1ccc([C@H]2c3[nH]c4ccccc4c3C[C@H](C(=O)OC)N2C(=O)CCl)cc1 [RSL3] has a relative cell viability [1] of 0.354 and a relative cell viability [2] of 0.567.
`Cc1cc(N2C[C@@H](C)N[C@@H](C)C2)ncc1-c1ccc(-c2nc3c(ccn3C)c(=O)[nH]2)cc1` + COC(=O)c1ccc([C@H]2c3[nH]c4ccccc4c3C[C@H](C(=O)OC)N2C(=O)CCl)cc1 [RSL3] gave a relative cell viability [1] of 0.496 and a relative cell viability [2] of 0.682.
For `CC(=O)Nc1nc(C)c(S(=O)(=O)Nc2ccc(C(O)(C(F)(F)F)C(F)(F)F)cc2)s1` + COC(=O)c1ccc([C@H]2c3[nH]c4ccccc4c3C[C@H](C(=O)OC)N2C(=O)CCl)cc1 [RSL3], the relative cell viability [1] was 0.484 and the relative cell viability [2] was 0.952.
Molecule `CN1CCN(C(=O)C2C(C(=O)O)[C@H]3CC[C@@H]2O3)CC1` (some centres undefined) + COC(=O)c1ccc([C@H]2c3[nH]c4ccccc4c3C[C@H](C(=O)OC)N2C(=O)CCl)cc1 [RSL3] has a relative cell viability [1] of 0.313 and a relative cell viability [2] of 0.367.
